# Reference: PubChem BioAssay (NCATS)
# Inconclusive results are not listed. Calls of active or inactive are those of the source. Unless noted, calls come from the whole dose curve; as a rule, active = well fitted inhibition curve with a large enough effect; inconclusive = small, poorly fitted or top-dose-only effect; inactive = no such curve, though single readings can be large or run the other way.
# Columns and labels:
# [1] = qHTS profiling of the MIPE4 collection as inhibitors of Plasmodium falciparum (HB3) proliferation (AID 743347; call rule not given here;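 note: plate controls were DMSO vehicle wells for no effect and artemisinin wells for full effect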); details: P. falciparum HB3 in erythrocytes, SYBR Green DNA, 72 h; at 28.5 µM (top of the series) unless noted
# Outline: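 Parasite DNA was quantified by SYBR Green I fluorescence (ex 485, em 535 nm) after overnight lysis in saponin/Triton buffer at room temperature. Cultures at 0.3% parasitemia and 2.5% hematocrit were first exposed to compound for 72 h at 37 C; signals were normalised to artemisinin (0.29 uM) and vehicle wells.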
# [2] = Cell Proliferation Assay Versus the ED40515 IL2 Independent ATL cell lines (AID 1053194; calls by dose curve); details: ED40515 IL2-independent ATL cells
# Outline: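 CellTiter-Glo luminescence, read after 15 min at RT, gave viability of IL-2-free ED40515 cells (1000/well, RPMI plus 5% FBS) following 48 h drug exposure at 37C. Control wells held DMSO or 9.2 uM bortezomib.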
# [3] = Cell Proliferation Assay Versus the ED40515 IL2 Dependent ATL cell lines (AID 1053195; calls by dose curve); details: ED40515 IL2-dependent ATL cells
# Outline: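 CellTiter-Glo luminescence (15 min, RT) measured viability after 48 hours at 37C; cells were ED40515 +IL2, 1000/well, in phenol red-free RPMI with 5% FBS. Controls: DMSO and 9.2 uM bortezomib.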
# [4] = High-throughput drug toxicity screening in the BPDCN cell line Gen2.2 (AID 1224824; call rule not given here;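 note: cells exposed to compounds for 48 h before reading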); details: Gen2.2 BPDCN cells; at 45.8 µM (top of the series) unless noted
# Outline: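 Readout is ATP luminescence from Gen2.2 cells after two days of drug exposure in serum-containing medium at 37 °C. Values express percent activity, with vehicle defining full signal and 9.2 uM bortezomib defining zero.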
# [5] = High-throughput drug toxicity screening in the BPDCN cell line Cal-1 (AID 1224825; call rule not given here); details: Cal-1 BPDCN cell viability, qHTS; at 45.8 µM (top of the series) unless noted
# Outline: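 Percent activity derived from CellTiter-Glo luminescence, scaling DMSO to 100% and 9.2 uM final bortezomib to 0%. BPDCN Cal-1 cells (500/well, RPMI plus 10% FBS) incubated with compounds 48 hours at 37C before reading.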
# [6] = qHTS assay for measurement of the activity of small molecule inhibitors on Zika virus induced Caspase-3 activity in human iPSC derived neural progenitor cells (hNPCs) (AID 1224857); note: % of control where 0% means no effect; nearly all actives have a fitted effect of over 65% in size
# Outline: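 Quantitative HTS format: human iPSC neural progenitors, 1 h compound pretreatment, ZIKV 2 FFU/cell for 6 h at 37 C. Percent inhibition derived from luminescent caspase-3/7 signal between uninfected and infected controls.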
# [7] = qHTS assay for measurement of the activity of small molecule inhibitors on Zika virus induced Caspase-3 activity in human astrocytoma cells (AID 1224859);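 note: plate controls were ZIKV-infected untreated cells for no effect and uninfected cells for full effect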
# Outline: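 Readout is luminescence from Caspase-Glo 3/7 added after a 6 h ZIKV infection (2 FFU/cell) of compound-pretreated (1 h) SNB-19 cells; data expressed as % inhibition versus uninfected and infected wells.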
# [8] = qHTS Screen of the MIPE 4.0 Collection Against Ewings Sarcoma (TC71) (AID 1259253); note: nearly all actives have a fitted effect of over 40% in size; note: potency is the fitted concentration of half-maximal effect
# Outline: (§1)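 CellTiter-Glo luminescence after 48 h compound exposure (titration) gave viability; percent activity used DMSO-treated cells as no inhibition and medium-only wells as full inhibition. Cells grown in RPMI/5% FBS, dosed 4 h post-seeding.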
# [9] = qHTS Screen of the MIPE 4.0 Collection Against Ewings Sarcoma (RDES) (AID 1259252); note: nearly all actives have a fitted effect of over 35% in size; note: potency is the fitted concentration of half-maximal effect
# Outline: as §1
# [10] = qHTS Screen of the MIPE 4.0 Collection Against Ewings Sarcoma (EW8) (AID 1259255); note: nearly all actives have a fitted effect of over 35% in size; note: potency is the fitted concentration of half-maximal effect;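 for viability: 100% = DMSO-treated cells and 0% = medium-only wells without cells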
# Outline: as §1
Compound,"growth, % of control [1]",Potency [2],Potency [3],"cell viability, % of control (lower = more cytotoxic) [4]",viability (% of control) [5],Potency [6],Potency [7],Potency [8],Potency [9],Potency [10]
CC1(C)Cc2c(-c3ccccc3)c(-c3ccc(Cl)cc3)c(CC(=O)O)n2C1,82.7%,11.8 µM (active),5.26 µM (active),71.9%,78.3%,inactive,inactive,16.6 µM (active),,
Cc1ccc(-n2nc(C(C)(C)C)cc2NC(=O)Nc2ccc(OCCN3CCOCC3)c3ccccc23)cc1,72.4%,26.4 µM (active),26.4 µM (active),240%,64.8%,,inactive,20.9 µM (active),29.6 µM (active),
Cc1cc([C@@H](C)Nc2ccccc2C(=O)O)c2nc(N3CCOCC3)cc(=O)n2c1,3.82% [at 57.5 µM],20.9 µM (active),1.05 µM (active),13.7% [at 92.2 µM],27.7% [at 92.2 µM],inactive,inactive,34 µM (active),3.03 µM (active),42.9 µM (active)
COc1ccccc1[C@H](c1cccc2ccccc12)[C@@](C)(C#N)C(=O)N1CCC(c2cccc(C(F)(F)F)c2)CC1,6.38%,7.43 µM (active),2.64 µM (active),2.69%,10.6%,inactive,inactive,10.5 µM (active),13.2 µM (active),6.62 µM (active)
CCN(CC)CCCC(C)Nc1nc(C)cc(Nc2ccc3nc(C)cc(N)c3c2)n1 (stereo not given),20%,26.4 µM (active),,55.4%,74.8%,inactive,inactive,inactive,inactive,
CCOc1cc(C(=O)Nc2ccc(Cl)c(-c3nc4ccccc4[nH]3)c2)cc(OCC)c1OCC,7.25%,18.7 µM (active),,0.788%,43.8%,inactive,inactive,,14.8 µM (active),
C[C@]12CC[C@H](O)CC1=CC[C@@H]1[C@H]2CC[C@]2(C)C(c3cccnc3)=CC[C@H]12,9.4% [at 9.64 µM],26.4 µM (active),,60.5% [at 23.2 µM],98.4% [at 23.2 µM],inactive,inactive,inactive,inactive,inactive
CCOc1cc(N2CCC(O)CC2)ccc1Nc1ncc2c(n1)N(C)c1ccccc1C(=O)N2C,5.43%,5.26 µM (active),11.8 µM (active),6.39%,2.19%,,inactive,16.6 µM (active),20.9 µM (active),23.5 µM (active)
CC(C)(Sc1ccc(CCN(CCCCC2CCCCC2)C(=O)NC2CCCCC2)cc1)C(=O)O,78.8%,33.2 µM (active),18.7 µM (active),75.1%,7.76%,inactive,inactive,inactive,14.8 µM (active),4.69 µM (active)
COc1ccc2c3n(c(=NC(=O)c4cccnc4)nc2c1OC)CCN3,3.38%,23.5 µM (active),4.18 µM (active),9.57%,12.7%,inactive,inactive,10.5 µM (active),2.09 µM (active),20.9 µM (active)
COc1ccc(-c2c(-c3ccc(O)cc3O)n[nH]c2C)cc1,106% [at 57.5 µM],23.5 µM (active),2.09 µM (active),96.4% [at 92.2 µM],61.9% [at 92.2 µM],,inactive,,,
C#Cc1cccc(Nc2ncnc3cc(OCCOC)c(OCCOC)cc23)c1,4.75%,11.8 µM (active),9.35 µM (active),24.7%,10.9%,inactive,inactive,14.8 µM (active),4.18 µM (active),23.5 µM (active)
CC(=O)NC(C)c1ccc(Oc2ccc(OC(C)C)cc2)cc1 (stereo not given),20.1%,10.5 µM (active),13.2 µM (active),281%,98.5%,inactive,inactive,8.33 µM (active),inactive,6.62 µM (active)
C/C(=C\C(=O)Nc1ccccc1C(=O)O)c1ccc2ccccc2c1,,8.33 µM (active),,,,,,,,
COc1nc(-c2ccc3c(c2)OCO3)n(-c2ccc(NC(=O)CSc3ccccc3)cc2)n1,82%,23.5 µM (active),20.9 µM (active),127%,116%,inactive,inactive,20.9 µM (active),,inactive
O=C(O)c1ccc(-c2c[nH]c3ccc(-c4ccccc4)cc23)cc1C1CCCC1,,,5.26 µM (active),,,,,,,
CCc1cncnc1N1CCN(Cc2nc3ccc(C(F)(F)F)cc3[nH]2)CC1,15.6%,,1.18 µM (active),130%,91.1%,inactive,inactive,,20.9 µM (active),
CC(c1cc2ccccc2s1)N(O)C(N)=O (stereo not given),101%,,67.9 µM (active),150%,110%,inactive,inactive,inactive,inactive,inactive
CCC(C)N(C)C(=O)c1cc2ccccc2c(-c2ccccc2Cl)n1 (stereo not given),53.6%,,11.8 µM (active),95%,94.3%,inactive,inactive,23.5 µM (active),,inactive
